Common to all, as to experiment: NCI-60 one-dose screen, 48 h (100 = growth as untreated, 0 = no growth, -100 = all killed)
The subject of one test is HCT-15 colon. As to conditions: 10 µM unless noted.
The next test relates to HT29 colon. The following applies: 10 µM unless noted.
Another test has as its system SNB-75 CNS. The following applies: 10 µM unless noted.
The test system of the next test is SNB-19 CNS. As to conditions: 10 µM unless noted.
For the next test, the system named is U251 CNS. As to conditions: 10 µM unless noted.
The subject of another test is PC-3 prostate. As to conditions: 10 µM unless noted.
A further test concerns SK-MEL-5 melanoma. As to conditions: 10 µM unless noted.
The next test deals with UACC-62 melanoma. As to conditions: 10 µM unless noted.
The subject of another test is LOX IMVI melanoma. As to conditions: 10 µM unless noted.
Another test concerns SK-MEL-28 melanoma. The following applies: 10 µM unless noted.
The test system of a further test is SK-MEL-2 melanoma. As to conditions: 10 µM unless noted.
For a further test, the system named is EKVX NSCLC. As to conditions: 10 µM.
The test system of a further test is SN12C renal. The following applies: 10 µM unless noted.
A further test concerns UO-31 renal. As to conditions: 10 µM unless noted.
The next test deals with TK-10 renal. The following applies: 10 µM unless noted.
For a further test, the system named is ACHN renal. The following applies: 10 µM unless noted.
The next test deals with A498 renal. The following applies: 10 µM unless noted.
The test system of the next test is CCRF-CEM leukemia. As to conditions: 10 µM.
In the next test the test system is MOLT-4 leukemia. The following applies: 10 µM unless noted.

The panel holds about 83,000 compounds, 20% with a hit somewhere; the sample as a whole holds those more often.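 Testing used 96-well plates and a 48-hour single-concentration exposure. Example: -40 means 40% of the starting cells died.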 Values without a mark were called inactive. Activity calls are given as the source filed them. The calls were made as follows: active = growth percent below 10; inactive = the rest.

Turning to `COc1ccc(C(=O)c2no[n+]([O-])c2C(=O)c2ccc(OC)cc2)cc1`, the growth is 20.1% in the test on HCT-15 colon; 10.1% in the test on HT29 colon; -99.3% (active) in the test on SNB-75 CNS; 97.7% with SNB-19 CNS; 35.9% in the test on U251 CNS; -37.7% (active) in the test with PC-3 prostate. Also, the growth is 85.5% in the test on SK-MEL-5 melanoma; 78.9% with UACC-62 melanoma; -69.2% (active) in the test with LOX IMVI melanoma; 109% with SK-MEL-28 melanoma; 93% in the test with SK-MEL-2 melanoma; 64.8% in the test with EKVX NSCLC. The growth was 72.5% in the test on SN12C renal; -100% (active) with UO-31 renal; 5.22% (active) with TK-10 renal; -47% (active) in the test on ACHN renal; 116% in the test on A498 renal; -68.7% (active) in the test on CCRF-CEM leukemia. Moreover, the growth with MOLT-4 leukemia was -80.1% (active).

Consider `COc1ccc(-c2nc(SCC(C)C)nc(Nc3ccc([N+](=O)[O-])cc3)c2C#N)cc1`, for which the growth is 101% in the test on HCT-15 colon; 97.1% in the test on HT29 colon; 88.1% in the test with SNB-75 CNS; 88.4% in the test with SNB-19 CNS; 80.9% with U251 CNS; 92.6% in the test with PC-3 prostate. For the same compound, the growth in the test on SK-MEL-5 melanoma is 96.3%; in the test with UACC-62 melanoma, 99%; in the test on LOX IMVI melanoma, 91.7%; in the test with SK-MEL-28 melanoma it was 107%; with SK-MEL-2 melanoma, 105%; in the test with EKVX NSCLC it was 98.5%. The growth in the test on SN12C renal is 72%; in the test with UO-31 renal, 79.7%; with TK-10 renal, 73%; in the test with ACHN renal, 41.7%; in the test on A498 renal, 89.8%; in the test on CCRF-CEM leukemia, 78.1%. For the same compound, in the test on MOLT-4 leukemia, the growth is 92.2%.

With `COc1ccc(/C=C2\SC(=O)N(Cc3cc(=O)oc4ccc(OC)cc34)C2=O)cc1`, the growth in the test with HCT-15 colon is 89.9%; in the test with HT29 colon, 95.8%; in the test with SNB-75 CNS, 74.3%; with SNB-19 CNS, 87%; with U251 CNS, 98.9%; in the test with PC-3 prostate, 93.1%. Also, the growth in the test on SK-MEL-5 melanoma was 87.4%; in the test with UACC-62 melanoma, 66.3%; in the test with LOX IMVI melanoma, 85.7%; with SK-MEL-28 melanoma, 95.1%; in the test on SK-MEL-2 melanoma it was 99.9%; with EKVX NSCLC it was 79.3%. The growth is 90.7% with SN12C renal; 70.6% with UO-31 renal; 97.8% in the test on TK-10 renal; 92.7% in the test with ACHN renal; 93.5% in the test with A498 renal; 77.2% with CCRF-CEM leukemia. Besides, the growth in the test on MOLT-4 leukemia is 85.1%.

As for `C[C@@H](c1ccc2c(c1)[nH]c1ccc(Cl)cc12)c1nc2ccc(Cl)cc2[nH]1`, the growth with HCT-15 colon is 90.1%; in the test with HT29 colon it was 97.2%; with SNB-75 CNS it was 74.2%; in the test with SNB-19 CNS it was 91.7%; in the test on U251 CNS, 92.1%; with PC-3 prostate, 84.4%. Moreover, the growth in the test with SK-MEL-5 melanoma is 95%; with UACC-62 melanoma it was 76.6%; in the test with LOX IMVI melanoma it was 85.4%; in the test on SK-MEL-28 melanoma, 99.8%; in the test on SK-MEL-2 melanoma it was 106%; in the test on EKVX NSCLC it was 75.5%. For the same compound, the growth with SN12C renal was 80.6%; in the test on UO-31 renal, 58%; in the test on TK-10 renal, 85.6%; with ACHN renal, 79.6%; in the test with A498 renal, 99.7%; in the test on CCRF-CEM leukemia, 16.6%. In the test with MOLT-4 leukemia, the growth is 49.4%.

As for `Cc1cc2c(-c3nc4ccccc4[nH]3)c(O)c(O)cc2c(O)c1-c1c(C)cc2c(-c3nc4ccccc4[nH]3)c(O)c(O)cc2c1O`, the growth in the test on HCT-15 colon is 11.9%; with HT29 colon, 10.5%; in the test on SNB-75 CNS, 5.43% (active); in the test with SNB-19 CNS, 7.78% (active); in the test on U251 CNS, -58.7% (active); in the test on PC-3 prostate it was 6.02% (active). Further, the growth in the test on SK-MEL-5 melanoma is -8.04% (active); in the test with UACC-62 melanoma, -16.6% (active); in the test on LOX IMVI melanoma it was -26.5% (active); in the test on SK-MEL-28 melanoma, 19.8%; in the test with SK-MEL-2 melanoma, 7.6% (active); with EKVX NSCLC it was 8.33% (active). In addition, the growth is 9.17% (active) in the test with SN12C renal; -30.6% (active) with UO-31 renal; -6.24% (active) in the test on TK-10 renal; 1.78% (active) with ACHN renal; -3.57% (active) in the test with A498 renal; 3.98% (active) with CCRF-CEM leukemia. Moreover, in the test on MOLT-4 leukemia, the growth is 2.22% (active).

On to `CCCCCCNC(=O)Oc1ccc(/C(=C(/C)Cc2ccc(OC)cc2)c2ccc(OCCN(C)C)cc2)cc1`, for which the growth with HCT-15 colon was 1.78% (active); with HT29 colon, -7.26% (active); with SNB-75 CNS it was 50.5%; in the test with SNB-19 CNS it was 78.8%; in the test on U251 CNS it was 23.4%; in the test on PC-3 prostate, 56.3%. In addition, the growth in the test with SK-MEL-5 melanoma was -49.6% (active); in the test on UACC-62 melanoma, 40.5%; with LOX IMVI melanoma, -15.9% (active); with SK-MEL-28 melanoma, 68.6%; with SK-MEL-2 melanoma, 111%; with EKVX NSCLC it was 78.1%. Moreover, the growth in the test with SN12C renal is 60.3%; in the test on UO-31 renal it was 38.9%; with TK-10 renal it was 71.5%; in the test with ACHN renal, 64.2%; in the test on CCRF-CEM leukemia, 48.2%; in the test on MOLT-4 leukemia, 30.7%.

Turning to `Cc1cc2c(-c3nc4ccccc4n3C)c(O)c(O)cc2c(O)c1-c1c(C)cc2c(-c3nc4ccccc4n3C)c(O)c(O)cc2c1O`, the growth in the test with HCT-15 colon was 78.9%; in the test with HT29 colon it was 25.2%; with SNB-75 CNS it was 69%; in the test on SNB-19 CNS, 15.4%; in the test with U251 CNS, 13.5%; with PC-3 prostate, 27.3%. The growth with SK-MEL-5 melanoma was 91.3%; in the test with UACC-62 melanoma, 28.9%; in the test with LOX IMVI melanoma, 30.4%; in the test on SK-MEL-28 melanoma, 58.1%; in the test on SK-MEL-2 melanoma, 37.2%; in the test on EKVX NSCLC, 56.8%. The growth was 35.2% with SN12C renal; 76.3% in the test with UO-31 renal; 57.1% with TK-10 renal; 89.1% in the test on ACHN renal; 28.5% with A498 renal; 20.5% with CCRF-CEM leukemia. Besides, the growth with MOLT-4 leukemia was 26.7%.

For the compound `O=C(O)c1ccc(-c2nn(-c3ccc(C(=O)O)cc3)cc2CNc2ccc(Br)cc2)cc1`, the growth with HCT-15 colon was 100%; in the test with HT29 colon it was 99%; with SNB-75 CNS it was 97.6%; in the test on SNB-19 CNS, 105%; in the test with U251 CNS it was 106%; in the test on PC-3 prostate, 101%. The growth with SK-MEL-5 melanoma is 103%; in the test with UACC-62 melanoma, 97.6%; in the test with LOX IMVI melanoma it was 102%; in the test on SK-MEL-28 melanoma, 103%; in the test on SK-MEL-2 melanoma, 94.4%; with EKVX NSCLC, 101%. Further, the growth was 111% in the test with SN12C renal; 87.7% with UO-31 renal; 98.4% with TK-10 renal; 102% with ACHN renal; 101% in the test with CCRF-CEM leukemia; 118% in the test on MOLT-4 leukemia.

The record behind these values is PubChem BioAssay (NCI).
